Experimental data published in PubChem BioAssay (NCI).
This is part of a sample that, as a whole, favours compounds with a hit. Of some 79,000 tested, about 15% had one in any assay. Activity calls are given as the source filed them. No stated cut-off is given here; in the data, active means growth inhibition above about 70%; inactive means the rest.

How the values were obtained:
[1] = NCI Yeast Anticancer Drug Screen. Data for the rad52 strain (AID 147);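 further: 0% = growth of vehicle-treated control cultures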; conditions: S. cerevisiae rad52 mutant growth inhibition, hits give high values
Method in brief: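 Measured: yeast growth inhibition. System: strain with a defined DNA damage repair alteration. Reference: vehicle-treated control cultures.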

[2] = NCI Yeast Anticancer Drug Screen. Data for the rad50EPP+ strain (AID 151);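 further: 0% = growth of vehicle-treated control cultures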; conditions: S. cerevisiae rad50 mutant strain, hits give high values
Method in brief: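 One strain with a rad50 alteration (rad50EPP+) was compound-treated, its growth then compared to that of vehicle controls.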

[3] = NCI Yeast Anticancer Drug Screen. Data for the mgt1 strain (AID 153); conditions: S. cerevisiae mgt1 mutant growth inhibition, hits give high values
Method in brief: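 After exposure of the mgt1 yeast mutant to compound, growth was measured and reported as inhibition compared with vehicle controls.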

[4] = NCI Yeast Anticancer Drug Screen. Data for the rad50 strain (AID 155);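 further: 0% = growth of vehicle-only cultures of the same strain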; conditions: S. cerevisiae rad50 strain growth inhibition, hits give high values
Method in brief: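 Vehicle-treated cultures provide the reference for the growth inhibition reported for compound-exposed, repair-deficient yeast.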

[5] = NCI Yeast Anticancer Drug Screen. Data for the mec2-1 strain (AID 157); conditions: S. cerevisiae mec2-1 strain, hits give high values
Method in brief: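 Test agents were screened against the mec2-1 yeast strain, with defined DNA repair or cell cycle alteration. Growth was scored as inhibition against vehicle-only controls.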

[6] = NCI Yeast Anticancer Drug Screen. Data for the rad14 strain (AID 159);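 further: 0% = growth of vehicle-treated control cultures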; conditions: S. cerevisiae rad14 strain growth inhibition, hits give high values
Method in brief: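 Inhibition of growth is reported for a repair-deficient yeast mutant following compound treatment, calculated relative to cultures that received vehicle.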

[7] = NCI Yeast Anticancer Drug Screen. Data for the sgs1 mgt1 strain (AID 161);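 further: 0% = growth of cultures given vehicle only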; conditions: S. cerevisiae sgs1 mgt1 strain, hits give high values
Method in brief: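 Test agents were incubated with a DNA-repair-mutant yeast strain. Growth was then read and compared against vehicle-treated controls.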

[8] = NCI Yeast Anticancer Drug Screen. Data for the CLN2oe strain (AID 163);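 further: 0% = growth of vehicle-only control cultures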; conditions: S. cerevisiae CLN2oe strain, hits give high values
Method in brief: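 Here, growth inhibition in a cell-cycle-altered yeast strain after compound exposure was quantified against vehicle control growth.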

[9] = NCI Yeast Anticancer Drug Screen. Data for the cln2 rad14 strain (AID 165);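 further: 0% = growth equal to vehicle treated cultures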; conditions: S. cerevisiae cln2 rad14 strain, hits give high values
Method in brief: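 Growth of compound-exposed yeast (cln2 rad14 genotype) measured and expressed as inhibition relative to vehicle.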

[10] = NCI Yeast Anticancer Drug Screen. Data for the bub3 strain (AID 167); conditions: S. cerevisiae bub3 mutant strain, hits give high values
Method in brief: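 Mutant yeast screening strain plus compound; vehicle-treated cultures serve as the 0% inhibition reference.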

[11] = NCI Yeast Anticancer Drug Screen. Data for the wt2 strain (AID 169); conditions: S. cerevisiae wt2 strain growth inhibition, hits give high values
Method in brief: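 Genetically defined yeast strains from a DNA-repair/cell-cycle panel were used. Compound-exposed yeast growth was measured, and the inhibition was calculated relative to vehicle treatment.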

[12] = NCI Yeast Anticancer Drug Screen. Data for the mlh1 strain (AID 171);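 further: 0% = growth of vehicle-treated control cultures of the same strain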; conditions: S. cerevisiae mlh1 strain growth inhibition, hits give high values
Method in brief: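 Here the genetically defined yeast mutant is grown with each compound, and the extent to which its growth falls below that of vehicle-exposed cells is reported.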

[13] = NCI Yeast Anticancer Drug Screen. Data for the sgs1 strain (AID 173);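 further: 0% = growth of vehicle-only control cultures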; conditions: S. cerevisiae sgs1 mutant, hits give high values
Method in brief: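 Relative growth inhibition, referenced to vehicle, was determined in a yeast strain with a defined alteration affecting DNA damage repair or cell cycle control after compound exposure.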

[14] = NCI Yeast Anticancer Drug Screen. Data for the mlh1 rad18 strain (AID 175); conditions: S. cerevisiae mlh1 rad18 strain growth inhibition, hits give high values
Method in brief: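 In this whole-cell yeast screen, a strain with altered DNA damage repair is challenged with compound, and its growth is measured against matched vehicle-treated controls.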

[15] = NCI Yeast Anticancer Drug Screen. Data for the rad18 strain (AID 177); conditions: S. cerevisiae rad18 mutant growth inhibition, hits give high values
Method in brief: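 Screen uses a yeast strain with a defined lesion in DNA damage repair; compound effect is read as loss of growth compared to untreated vehicle cultures.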

[16] = NCI Yeast Anticancer Drug Screen. Data for the wt1 strain (AID 149);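 further: 0% = growth of vehicle-treated wt1 cultures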; conditions: S. cerevisiae wt1 strain (SPY 50644) growth inhibition, hits give high values
Method in brief: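 Each compound is tested on wt1 yeast and the loss of growth versus vehicle gives the inhibition value.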

[17] = at 5.0 µM (retest, dose inferred, filed as 0.5)
[18] = at 50.0 µM (retest, dose inferred, filed as 5.0)

Measured: growth inhibition

c1ccc2c(c1)-c1nc3ccccc3cc1C2N1CCOCC1 (stereo unspecified)
inactive: [1]; at 1.2 µM -2% | [1]; at 3.7 µM 1% | [1]; at 11.0 µM 4% | [1]; at 33.0 µM 8% | [1]; at 100.0 µM 16% | [2]; at 1.2 µM 6% | [2]; at 3.7 µM 25% | [2]; at 11.0 µM 51% | [2]; at 33.0 µM 68% | [3]; at 1.2 µM 0% | [3]; at 3.7 µM -1% | [3]; at 11.0 µM -1% | [3]; at 33.0 µM 3% | [3]; at 100.0 µM 17% | [4]; at 1.2 µM 0% | [4]; at 3.7 µM -1% | [4]; [17] -6% | [4]; at 11.0 µM 10% | [4]; at 33.0 µM 9% | [4]; [18] 55% | [4]; at 100.0 µM 17% | [5]; at 1.2 µM 1% | [5]; at 3.7 µM 1% | [5]; [17] 4% | [5]; at 11.0 µM 2% | [5]; at 33.0 µM 5% | [5]; [18] 8% | [5]; at 50.0 µM 13.2% | [5]; at 100.0 µM 17% | [6]; at 1.2 µM 0% | [6]; at 3.7 µM 0% | [6]; at 11.0 µM -1% | [6]; at 33.0 µM -4% | [6]; at 100.0 µM 21% | [7]; [17] -13% | [7]; [18] 65% | [8]; at 1.2 µM -6% | [8]; at 3.7 µM -2% | [8]; at 11.0 µM -10% | [8]; at 33.0 µM -8% | [8]; at 100.0 µM -3% | [9]; [17] -32% | [9]; [18] 13% | [9]; at 50.0 µM 3.95% | [10]; at 1.2 µM 3% | [10]; at 3.7 µM 6% | [10]; [17] 7% | [10]; at 11.0 µM -17% | [10]; at 33.0 µM 29% | [10]; [18] 34% | [10]; at 50.0 µM 49.2% | [10]; at 100.0 µM 27% | [11]; at 1.2 µM -1% | [11]; at 3.7 µM 1% | [11]; at 11.0 µM 2% | [11]; at 33.0 µM 7% | [11]; at 100.0 µM 26% | [12]; at 1.2 µM 3% | [12]; at 3.7 µM 3% | [12]; at 11.0 µM 3% | [12]; at 33.0 µM -10% | [12]; at 100.0 µM 28% | [13]; at 1.2 µM 2% | [13]; at 3.7 µM 4% | [13]; at 11.0 µM 8% | [13]; at 33.0 µM 18% | [13]; at 100.0 µM 38% | [14]; [17] -1% | [14]; [18] 47% | [14]; at 50.0 µM 61.1% | [15]; at 1.2 µM 7% | [15]; at 3.7 µM 5% | [15]; at 11.0 µM 12% | [15]; at 33.0 µM 11% | [15]; at 100.0 µM 6%
active: [2]; at 100.0 µM 77% | [4]; at 50.0 µM 72.7% | [7]; at 50.0 µM 70.5%

CC(=O)[O][Bi]([c]1ccccc1)[c]1ccccc1
active: [1]; at 11.0 µM 72% | [1]; at 33.0 µM 91% | [1]; at 100.0 µM 94% | [16]; at 33.0 µM 90% | [16]; at 100.0 µM 94% | [4]; at 11.0 µM 73% | [4]; at 33.0 µM 95% | [4]; [18] 94% | [4]; at 50.0 µM 86% | [4]; at 100.0 µM 95% | [5]; at 33.0 µM 90% | [5]; [18] 95% | [5]; at 50.0 µM 89.5% | [5]; at 100.0 µM 95% | [6]; at 33.0 µM 95% | [6]; at 100.0 µM 96% | [7]; [18] 96% | [7]; at 50.0 µM 86.5% | [8]; at 33.0 µM 80% | [8]; at 100.0 µM 91% | [9]; [18] 95% | [9]; at 50.0 µM 84.7% | [10]; at 33.0 µM 91% | [10]; [18] 96% | [10]; at 50.0 µM 83.2% | [10]; at 100.0 µM 94% | [11]; at 11.0 µM 79% | [11]; at 33.0 µM 96% | [11]; at 100.0 µM 96% | [12]; at 33.0 µM 89% | [12]; at 100.0 µM 95% | [13]; at 33.0 µM 88% | [13]; at 100.0 µM 95% | [14]; [18] 93% | [14]; at 50.0 µM 91% | [15]; at 11.0 µM 72% | [15]; at 33.0 µM 91% | [15]; at 100.0 µM 94%
inactive: [1]; at 1.2 µM 31% | [1]; at 3.7 µM 41% | [16]; at 1.2 µM 2% | [16]; at 3.7 µM 11% | [16]; at 11.0 µM 23% | [4]; at 1.2 µM 36% | [4]; at 3.7 µM 42% | [4]; [17] 27% | [5]; at 1.2 µM 29% | [5]; at 3.7 µM 30% | [5]; [17] 19% | [5]; at 11.0 µM 40% | [6]; at 1.2 µM 39% | [6]; at 3.7 µM 35% | [6]; at 11.0 µM 64% | [7]; [17] 6% | [8]; at 1.2 µM 22% | [8]; at 3.7 µM 16% | [8]; at 11.0 µM 31% | [9]; [17] 7% | [10]; at 1.2 µM 15% | [10]; at 3.7 µM 13% | [10]; [17] 22% | [10]; at 11.0 µM 56% | [11]; at 1.2 µM 4% | [11]; at 3.7 µM 4% | [12]; at 1.2 µM 28% | [12]; at 3.7 µM 30% | [12]; at 11.0 µM 40% | [13]; at 1.2 µM 28% | [13]; at 3.7 µM 30% | [13]; at 11.0 µM 46% | [14]; [17] 42% | [15]; at 1.2 µM 15% | [15]; at 3.7 µM 30%
